These results are taken from PubChem BioAssay (NCI).

The panel holds about 79,000 compounds, 15% with a hit somewhere; the sample as a whole holds those more often. A number with no mark means an inactive call. The source made the active and inactive calls. No stated cut-off is given here; in the data, active means growth inhibition above about 70%; inactive means the rest. Where a SMILES comes first, the peptide text is derived from it. The star is where a group is joined. Cbz = O=C(OCc1ccccc1)*; CH2Cl = ClC*

Assay [1] can be described thus: NCI Yeast Anticancer Drug Screen. Data for the rad50 strain (AID 155).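 Further: 0% = growth of vehicle-only cultures of the same strain.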 Particulars: S. cerevisiae rad50 strain growth inhibition, active compounds read high. Summed up:
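Compounds were tested on a yeast strain with an engineered DNA damage repair alteration; the reported value is growth inhibition normalised to vehicle treatment.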

Assay [2] is described as follows: NCI Yeast Anticancer Drug Screen. Data for the mec2-1 strain (AID 157). The settings on record: S. cerevisiae mec2-1 strain, active compounds read high. In short, it runs like this: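 Mutant yeast (mec2-1) grown with compound; growth inhibition relative to vehicle control reported.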
Assay [3] in a line: NCI Yeast Anticancer Drug Screen. Data for the sgs1 mgt1 strain (AID 161).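 Further: 0% = growth of cultures given vehicle only.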 Particulars: S. cerevisiae sgs1 mgt1 strain, active compounds read high. In short, it runs like this: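 This yeast growth screen uses a strain with defined DNA-repair lesions; compound-treated growth is compared with vehicle-treated growth.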
The nature of assay [4]: NCI Yeast Anticancer Drug Screen. Data for the cln2 rad14 strain (AID 165).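 Further: 0% = growth equal to vehicle treated cultures.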 Particulars: S. cerevisiae cln2 rad14 strain, active compounds read high. Summed up: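 Readout is yeast growth inhibition versus vehicle-treated controls, using a strain with cln2 and rad14 alterations exposed to compound.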
Assay [5] is described as follows: NCI Yeast Anticancer Drug Screen. Data for the bub3 strain (AID 167). Particulars: S. cerevisiae bub3 mutant strain, active compounds read high. In short, it runs like this:
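Growth of a checkpoint-deficient yeast mutant is measured after compound exposure. Values represent inhibition relative to vehicle.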

Assay [6] is described as follows: NCI Yeast Anticancer Drug Screen. Data for the mlh1 rad18 strain (AID 175). The settings on record: S. cerevisiae mlh1 rad18 strain growth inhibition, active compounds read high. Summed up: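 Genetically defined yeast (DNA repair-deficient) exposed to compounds; growth inhibition determined relative to vehicle.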
[7] abbreviates: at 5.0 µM (retest, dose inferred, filed as 0.5).
Where [8] appears, read: at 50.0 µM (retest, dose inferred, filed as 5.0).

Consider `ClC/C=C/c1ccccc1`, for which the growth inhibition in assay [1] (setting [7]) is 2%; in assay [1] (setting [8]), 31%; in assay [1] (at 50.0 µM), 68.8%; in assay [2] (setting [7]) it was -1%; in assay [2] (setting [8]) it was 11%; in assay [2] (at 50.0 µM), 16.9%. Moreover, the growth inhibition in assay [3] (setting [7]) is 3%; in assay [3] (setting [8]) it was 15%; in assay [3] (at 50.0 µM) it was 61%; in assay [4] (setting [7]), 6%; in assay [4] (setting [8]), 1%; in assay [4] (at 50.0 µM), -7.2%. Also, the growth inhibition in assay [5] (setting [7]) is 7%; in assay [5] (setting [8]), 20%; in assay [5] (at 50.0 µM), 37.1%; in assay [6] (setting [7]) it was 3%; in assay [6] (setting [8]), 18%; in assay [6] (at 50.0 µM) it was 62.6%.

For the compound `O=C(Nc1ccc(Br)cc1)c1cc(Br)c(O)c(Br)c1O`, the growth inhibition in assay [1] (setting [7]) was 21%; in assay [1] (setting [8]) it was 99% (active); in assay [1] (at 50.0 µM), 58.1%; in assay [2] (setting [7]), 9%; in assay [2] (setting [8]), 99% (active); in assay [2] (at 50.0 µM), 98.8% (active). The growth inhibition in assay [3] (setting [7]) is 29%; in assay [3] (setting [8]) it was 99% (active); in assay [3] (at 50.0 µM), 59.9%; in assay [4] (setting [7]) it was -5%; in assay [4] (setting [8]) it was 99% (active); in assay [4] (at 50.0 µM), 92.2% (active). Besides, the growth inhibition in assay [5] (setting [7]) is 11%; in assay [5] (setting [8]), 99% (active); in assay [5] (at 50.0 µM), 98.4% (active); in assay [6] (setting [7]), 24%; in assay [6] (setting [8]), 99% (active); in assay [6] (at 50.0 µM), 98% (active).

Turning to `Cc1ccc(OS(=O)(=O)c2ccc(Br)cc2)cc1`, the growth inhibition in assay [1] (setting [7]) was 2%; in assay [1] (setting [8]), 5%; in assay [1] (at 50.0 µM), -6%; in assay [2] (setting [7]), -16%; in assay [2] (setting [8]), 10%; in assay [2] (at 50.0 µM), 0.05%. For the same compound, the growth inhibition in assay [3] (setting [7]) is 8%; in assay [3] (setting [8]), 19%; in assay [3] (at 50.0 µM) it was -3.65%; in assay [4] (setting [7]) it was 9%; in assay [4] (setting [8]), 6%; in assay [4] (at 50.0 µM), -1%. In addition, the growth inhibition in assay [5] (setting [7]) was 16%; in assay [5] (setting [8]), 41%; in assay [5] (at 50.0 µM), -7%; in assay [6] (setting [7]), 3%; in assay [6] (setting [8]) it was 31%; in assay [6] (at 50.0 µM), 12.7%.

With `CCc1c(C(=O)OC)c(C(=O)OC)c(-c2ccccc2)n1CCn1c(CC)c(C(=O)OC)c(C(=O)OC)c1-c1ccccc1`, the growth inhibition in assay [1] (setting [7]) is -2%; in assay [1] (setting [8]) it was 82% (active); in assay [1] (at 50.0 µM), 50.1%; in assay [2] (setting [7]), -2%; in assay [2] (setting [8]), 64%; in assay [2] (at 50.0 µM), 38.2%. For the same compound, the growth inhibition in assay [3] (setting [7]) is -2%; in assay [3] (setting [8]), 74% (active); in assay [3] (at 50.0 µM), 28.6%; in assay [4] (setting [7]) it was 1%; in assay [4] (setting [8]), 52%; in assay [4] (at 50.0 µM), 25.5%. The growth inhibition in assay [5] (setting [7]) is 1%; in assay [5] (setting [8]), 83% (active); in assay [5] (at 50.0 µM), 98.5% (active); in assay [6] (setting [7]), 2%; in assay [6] (setting [8]), 54%; in assay [6] (at 50.0 µM) it was 40.4%.

`CC(C)CC(NC(=O)OCc1ccccc1)C(=O)NC(Cc1ccccc1)C(=O)CCl` (stereo not drawn) (Cbz-Leu-Phe-CH2Cl; configuration not given here): the growth inhibition in assay [1] (setting [7]) was 43%; in assay [1] (setting [8]), 62%; in assay [1] (at 50.0 µM), 28.9%; in assay [2] (setting [7]) it was 48%; in assay [2] (setting [8]), 86% (active); in assay [2] (at 50.0 µM), 58.5%. In addition, the growth inhibition was 27% in assay [3] (setting [7]); 46% in assay [3] (setting [8]); 53.8% in assay [3] (at 50.0 µM); 16% in assay [4] (setting [7]); 52% in assay [4] (setting [8]); -8.15% in assay [4] (at 50.0 µM). In addition, the growth inhibition in assay [5] (setting [7]) is 51%; in assay [5] (setting [8]), 77% (active); in assay [5] (at 50.0 µM), 87.5% (active); in assay [6] (setting [7]) it was 46%; in assay [6] (setting [8]) it was 74% (active); in assay [6] (at 50.0 µM), 54.9%.

With `COC(=O)c1ccccc1NC(=S)NN(C)C`, the growth inhibition in assay [1] (setting [7]) was 13%; in assay [1] (setting [8]) it was 20%; in assay [1] (at 50.0 µM), -0.25%; in assay [2] (setting [7]), 7%; in assay [2] (setting [8]) it was 17%; in assay [2] (at 50.0 µM), -14.3%. Moreover, the growth inhibition in assay [3] (setting [7]) was -5%; in assay [3] (setting [8]) it was 16%; in assay [3] (at 50.0 µM) it was -8.9%; in assay [4] (setting [7]) it was 9%; in assay [4] (setting [8]) it was 11%; in assay [4] (at 50.0 µM), 18.2%. The growth inhibition in assay [5] (setting [7]) was -20%; in assay [5] (setting [8]), 36%; in assay [5] (at 50.0 µM) it was 3.85%; in assay [6] (setting [7]), 16%; in assay [6] (setting [8]) it was 28%; in assay [6] (at 50.0 µM), -2%.

`CCc1cccc(CC)c1N=Nc1c(N)nc(N)[nH]c1=O`: the growth inhibition is -11% in assay [1] (setting [7]); -6% in assay [1] (setting [8]); -4.8% in assay [1] (at 50.0 µM); -23% in assay [2] (setting [7]); -9% in assay [2] (setting [8]); -32% in assay [2] (at 50.0 µM). Besides, the growth inhibition in assay [3] (setting [7]) is -11%; in assay [3] (setting [8]), 6%; in assay [3] (at 50.0 µM), 39.8%; in assay [4] (setting [7]) it was 0%; in assay [4] (setting [8]) it was 2%; in assay [4] (at 50.0 µM), -21%. Moreover, the growth inhibition in assay [5] (setting [7]) is -2%; in assay [5] (setting [8]) it was -3%; in assay [5] (at 50.0 µM), -19.8%; in assay [6] (setting [7]), 8%; in assay [6] (setting [8]), -30%; in assay [6] (at 50.0 µM) it was -11.7%.

On to `CCCCCCCCCCCCCCCC[N+](C)(C)CCl`, for which the growth inhibition in assay [1] (setting [7]) is 99% (active); in assay [1] (setting [8]) it was 100% (active); in assay [1] (at 50.0 µM) it was 85.6% (active); in assay [2] (setting [7]), 99% (active); in assay [2] (setting [8]), 100% (active); in assay [2] (at 50.0 µM), 89.7% (active). The growth inhibition is 99% (active) in assay [3] (setting [7]); 100% (active) in assay [3] (setting [8]); 82.2% (active) in assay [3] (at 50.0 µM); 99% (active) in assay [4] (setting [7]); 99% (active) in assay [4] (setting [8]); 89% (active) in assay [4] (at 50.0 µM). Besides, the growth inhibition is 99% (active) in assay [5] (setting [7]); 100% (active) in assay [5] (setting [8]); 87.3% (active) in assay [5] (at 50.0 µM); 99% (active) in assay [6] (setting [7]); 100% (active) in assay [6] (setting [8]); 80.1% (active) in assay [6] (at 50.0 µM).
